Measurements taken from PubChem BioAssay (EPA / NIEHS).
Records with an inconclusive call do not appear. The source made the active and inactive calls. The calls were made as follows, unless noted: active = hit-call score of the fitted dose curve at least 0.9, where 1 is the maximum; inconclusive = response in the unintended direction; inactive = score below 0.9.

Biological target: Estrogen receptor (Homo sapiens) (UniProt P03372)
Sequence (P03372 whole entry, looked up): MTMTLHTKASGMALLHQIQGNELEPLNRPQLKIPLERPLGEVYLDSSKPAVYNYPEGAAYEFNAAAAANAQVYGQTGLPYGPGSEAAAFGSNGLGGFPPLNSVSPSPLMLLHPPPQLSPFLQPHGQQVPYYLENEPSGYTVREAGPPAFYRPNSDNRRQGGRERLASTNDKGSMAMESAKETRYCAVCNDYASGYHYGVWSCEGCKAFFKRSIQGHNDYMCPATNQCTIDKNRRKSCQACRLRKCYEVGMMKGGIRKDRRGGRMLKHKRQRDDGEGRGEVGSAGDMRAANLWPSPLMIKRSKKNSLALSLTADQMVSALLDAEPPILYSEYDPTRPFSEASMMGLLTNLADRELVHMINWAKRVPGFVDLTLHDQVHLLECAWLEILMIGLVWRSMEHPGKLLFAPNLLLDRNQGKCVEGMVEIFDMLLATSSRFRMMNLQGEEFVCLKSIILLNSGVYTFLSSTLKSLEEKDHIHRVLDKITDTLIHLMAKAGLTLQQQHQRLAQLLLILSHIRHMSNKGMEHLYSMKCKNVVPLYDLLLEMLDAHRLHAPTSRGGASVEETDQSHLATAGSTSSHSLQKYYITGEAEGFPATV
Experiment: CCTE_Deisenroth_AIME_384WELL_LUC_Active: CCTE's 384-well Estrogen Receptor Transactivation Assay with AIME metabolic competence (ERTA luciferase; metabolism positive), Deisenroth Lab (AID 2284030)
In short: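 Chemicals (10-point, 0.002-200 uM) were first incubated 2 hours with alginate-immobilized induced male Sprague Dawley rat liver S9. The conditioned medium was then applied to VM7Luc4E2 cells for 24 hours, with ER luciferase induction read by luminescence relative to 17beta-estradiol.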
For `COc1ccc2[nH]cc(CCNC(C)=O)c2c1`, the outcome was “inactive”.
In the case of `O=C(OCc1ccccc1)c1ccccc1O`, the outcome is reported as “inactive”.
With `Cc1cccc(O)c1` the outcome was “inactive”.
In the case of `CC(C)(C)C1CCC(O)CC1` (stereo not drawn), the outcome is reported as “inactive”.
In the case of `CC(=O)c1ccc2ccccc2c1`, the AC50 is reported as 74.9 µM (active).
With `CCC(C)COC(=O)CC(C)C` (stereo not drawn) the outcome was “inactive”.
In the case of `CCCCOCCOCCOCCO`, the outcome is reported as “inactive”.
In the case of `CN(C)C(=O)Nc1ccccc1`, the outcome is reported as “inactive”.
In the case of `CCCC1CCC(=O)CC1`, the outcome is reported as “inactive”.
In the case of `CC(=O)C1=C(C)[C@@H]2C[C@@]3(C1)[C@H](C)CC[C@H]3C2(C)C`, the AC50 is reported as 0.000204 µM (active).
In the case of `CCCO`, the outcome is reported as “inactive”.
With `CC(=O)Oc1c(C)c(C)c2c(c1C)CC[C@@](C)(CCC[C@H](C)CCC[C@H](C)CCCC(C)C)O2` the outcome was “inactive”.
For `CCCCCCCCOC(=O)c1ccc(O)cc1`, the outcome was “inactive”.
In the case of `C=C(C)C(N)=O`, the outcome is reported as “inactive”.
In the case of `C=CC(C)CCCC(C)(C)O` (stereo not drawn), the outcome is reported as “inactive”.
With `CCCC[N+](C)(CCCC)CCCC` the outcome was “inactive”.
With `[O-]/[N+](=N\O)c1ccccc1` the AC50 was 72.8 µM (active).
For `[Na+]`, the outcome was “inactive”.

System: not listed separately
Experiment: CCTE_Shafer_MEA_dev_firing_rate_mean: CCTE's Neural Network Formation Assay for Mean Firing Rate, Shafer Lab (AID 2284031; active = hit-call score of the fitted dose curve at least 0.9, where 1 is the maximum; inactive = score below 0.9)
In short: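 Spike frequency (spikes/recording length, averaged over active electrodes) was recorded on days 5, 7, 9 and 12 and collapsed to AUC; rat cortical cultures received compound continuously over 12 days of network development.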
With `CC(C)Cc1ccc(C(C)C(=O)O)cc1` (stereo not drawn) the outcome was “inactive”.
With `N#CCCNCCC#N` the outcome was “inactive”.
With `CCCCC(CC)COC(=O)COc1ccc(Cl)cc1C` (stereo not drawn) the outcome was “inactive”.

System: not listed separately
Experiment: CCTE_Shafer_MEA_dev_per_burst_spike_percent: CCTE's Neural Network Formation Assay for Percent of Spikes in a Burst, Shafer Lab (AID 2284032; active = hit-call score of the fitted dose curve at least 0.9, where 1 is the maximum; inactive = score below 0.9)
In short: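 Value is trapezoidal AUC over recordings on days 5, 7, 9 and 12 of the well-mean fraction of spikes falling in single-electrode bursts; rat cortical cultures exposed continuously from plating, treatment renewed DIV 5 and 9, fitted downward against DMSO.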
For `CC(C)Cc1ccc(C(C)C(=O)O)cc1` (stereo not drawn), the outcome was “inactive”.
For `N#CCCNCCC#N`, the outcome was “inactive”.
With `CCCCC(CC)COC(=O)COc1ccc(Cl)cc1C` (stereo not drawn) the outcome was “inactive”.

System: not listed separately
Experiment: CCTE_Deisenroth_AIME_384WELL_CTox_Active: Cytotoxicity Assessment (CTOX) in CCTE's 384-well Estrogen Receptor Transactivation Assay with AIME metabolic competence (metabolism positive), Deisenroth Lab (AID 2284037);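 also: chemicals first conditioned 2 h by alginate-bound induced rat liver S9 before cells; activity means signal loss indicating cell death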
In short: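 Chemicals pre-incubated 2 hours with alginate-immobilised phenobarbital/beta-naphthoflavone-induced male Sprague Dawley rat liver S9, then conditioned medium applied 24 hour to VM7Luc4E2 cells. Viability by fluorogenic protease substrate; 10-point series 0.002 - 200 uM.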
With `COc1ccc2[nH]cc(CCNC(C)=O)c2c1` the outcome was “inactive”.
In the case of `O=C(OCc1ccccc1)c1ccccc1O`, the outcome is reported as “inactive”.
In the case of `Cc1cccc(O)c1`, the outcome is reported as “inactive”.
With `CC(C)(C)C1CCC(O)CC1` (stereo not drawn) the outcome was “inactive”.
For `CC(=O)c1ccc2ccccc2c1`, the outcome was “inactive”.
In the case of `CCC(C)COC(=O)CC(C)C` (stereo not drawn), the outcome is reported as “inactive”.
For `CCCCCCCCCCCCOCCOS(=O)(=O)O`, the AC50 was 147 µM (active).
In the case of `CC(=O)C1=C(C)[C@@H]2C[C@@]3(C1)[C@H](C)CC[C@H]3C2(C)C`, the outcome is reported as “inactive”.
In the case of `CC(=O)Oc1c(C)c(C)c2c(c1C)CC[C@@](C)(CCC[C@H](C)CCC[C@H](C)CCCC(C)C)O2`, the outcome is reported as “inactive”.
In the case of `C=C(C)C(N)=O`, the outcome is reported as “inactive”.

Biological target: Estrogen receptor (Homo sapiens) (UniProt P03372)
Experiment: CCTE_Deisenroth_AIME_384WELL_LUC_Inactive: CCTE's 384-well Estrogen Receptor Transactivation Assay without AIME metabolic competence (ERTA luciferase; metabolism negative), Deisenroth Lab (AID 2284038);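 also: VM7Luc4E2 breast cells given medium preincubated 2 h with S9-free microspheres; hits raise estrogen receptor luciferase signal so potencies reflect agonists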
In short: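 VM7Luc4E2 ER transactivation, luciferase bioluminescence after 24 h, using medium pre-incubated 2 h with S9-free alginate microspheres. Concentrations 0.002–200 uM; gain of signal fitted relative to 17beta-estradiol.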
With `COc1ccc2[nH]cc(CCNC(C)=O)c2c1` the outcome was “inactive”.
With `O=C(OCc1ccccc1)c1ccccc1O` the AC50 was 46.4 µM (active).
With `Cc1cccc(O)c1` the outcome was “inactive”.
For `CC(C)(C)C1CCC(O)CC1` (stereo not drawn), the outcome was “inactive”.
For `CC(=O)c1ccc2ccccc2c1`, the outcome was “inactive”.
With `O=C1OC2(c3ccc(O)cc3Oc3cc(O)ccc32)c2ccccc21` the outcome was “inactive”.
With `CCC(C)COC(=O)CC(C)C` (stereo not drawn) the outcome was “inactive”.
With `CCCCOCCOCCOCCO` the outcome was “inactive”.
For `CN(C)C(=O)Nc1ccccc1`, the outcome was “inactive”.
